Results on 16 molecules are retold here after PubChem BioAssay (EPA / NIEHS).

The structures appear in SMILES notation. Results filed as inconclusive are left out. Calls of active or inactive are those of the source. Rule for the calls: active = hit-call score of the fitted dose curve at least 0.9, where 1 is the maximum; inconclusive = response in the unintended direction; inactive = score below 0.9.

In test [1] the target is human Adrenergic, Beta 3 Receptor (Adrb3), ADRB3 (gene 155) (UniProt P13945). The test can be described thus: NVS_GPCR_hAdrb3: NovaScreen (NVS) G Protein-Coupled Receptor Assay for human Adrenergic, Beta 3 Receptor (Adrb3) (AID 2283262). The gist of the method: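 Membranes from SK-N-MC cells pretreated with isoproterenol and 8-bromo-cAMP were used in a radioligand competitive displacement binding assay. Binding was read by filter-based scintillation counting 1 hour after dosing. Primary screening was in duplicate at 25 uM, with concentration series in follow-up.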
Chain of human Adrenergic, Beta 3 Receptor (Adrb3), ADRB3 (gene 155) (P13945 whole entry, looked up): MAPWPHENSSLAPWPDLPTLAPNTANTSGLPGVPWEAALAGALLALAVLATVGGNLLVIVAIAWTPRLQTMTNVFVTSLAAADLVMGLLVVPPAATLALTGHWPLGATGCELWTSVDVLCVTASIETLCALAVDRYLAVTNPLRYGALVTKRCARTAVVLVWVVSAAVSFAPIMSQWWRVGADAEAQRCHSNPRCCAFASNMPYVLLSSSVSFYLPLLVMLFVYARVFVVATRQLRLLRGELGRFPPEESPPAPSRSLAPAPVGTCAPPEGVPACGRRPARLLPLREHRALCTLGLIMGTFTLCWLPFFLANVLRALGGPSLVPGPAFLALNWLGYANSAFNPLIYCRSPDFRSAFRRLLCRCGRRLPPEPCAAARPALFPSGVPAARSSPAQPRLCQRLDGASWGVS

The target of test [2] is human Dopamine Receptor D4.4 (DRD4.4), DRD4 (gene 1815) (UniProt P21917). The test can be described thus: NVS_GPCR_hDRD4.4: NovaScreen (NVS) G Protein-Coupled Receptor Assay for human Dopamine Receptor D4.4 (DRD4.4) (AID 2283264). A digest of the protocol:
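Radioligand displacement on human DRD4.4 from CHO-derived membranes, 1 hour incubation, bound counts read by filtration and scintillation. Primary screen in duplicate at 25 uM; actives followed up in concentration series.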

Test [3] addresses human Dopamine Receptor D2 (DRD2), DRD2 (gene 1813) (UniProt P14416). The test can be described thus: NVS_GPCR_hDRD2s: NovaScreen (NVS) G Protein-Coupled Receptor Assay for human Dopamine Receptor D2 (DRD2) (AID 2283266). The gist of the method:
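Radioligand displacement used human DRD2 membranes extracted from CHO cells and was read by filter-based scintillation counting after 1.5 hours. Primary screening was in duplicate at 25 uM. Loss of signal versus DMSO was fitted, with concentration series in follow-up.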

For test [4], the target named is Muscarinic acetylcholine receptor M1 (Homo sapiens) (UniProt P11229). The test can be described thus: NVS_GPCR_hM1: NovaScreen (NVS) G Protein-Coupled Receptor Assay for human Muscarinic, M1 Receptor (AID 2283270). A digest of the protocol: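 Cell-free radioligand displacement using membrane protein extracted from CHO cells, read by filter-based scintillation counting 1 h after dosing. Loss of bound signal fitted versus DMSO; primary screen single concentration 25 uM in duplicate, actives followed by concentration series.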

The target of test [5] is Muscarinic acetylcholine receptor M3 (Homo sapiens) (UniProt P20309). The test can be described thus: NVS_GPCR_hM3: NovaScreen (NVS) G Protein-Coupled Receptor Assay for human Muscarinic, M3 Receptor (AID 2283272). A digest of the protocol:
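Radioligand displacement binding on human M3 receptor in CHO-derived membranes, 1 h incubation, filter-based scintillation counting. Primary screen in duplicate at 25 uM; actives followed up in concentration series; loss of signal versus DMSO.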

The target of test [6] is Muscarinic acetylcholine receptor M2 (Homo sapiens) (UniProt P08172). The test can be described thus: NVS_GPCR_hM2: NovaScreen (NVS) G Protein-Coupled Receptor Assay for human Muscarinic, M2 Receptor (AID 2283273). A digest of the protocol:
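Radioligand displacement on human M2 receptor membranes from CHO cells, 1 h incubation, filtration with scintillation counting. Primary screen in duplicate at 25 uM; actives retested in concentration series; loss of signal fitted versus DMSO.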

The target of test [7] is human Muscarinic, M4 Receptor, CHRM4 (gene 1132) (UniProt P08173). The test can be described thus: NVS_GPCR_hM4: NovaScreen (NVS) G Protein-Coupled Receptor Assay for human Muscarinic, M4 Receptor (AID 2283274). The gist of the method: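 Cell-free radioligand displacement using CHO-derived human M4 receptor protein, 1 h after dosing; bound radioactivity by filtration and scintillation counting. Primary screen single 25 uM duplicate, actives followed in concentration series.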

Test [8] addresses Muscarinic acetylcholine receptor M5 (Homo sapiens) (UniProt P08912). The test can be described thus: NVS_GPCR_hM5: NovaScreen (NVS) G Protein-Coupled Receptor Assay for human Muscarinic, M5 Receptor (AID 2283275). The gist of the method:
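Radioligand displacement on CHO-derived membrane preparations, 1 h, filter-based scintillation counting. Single-concentration duplicate screen at 25 uM; hits (e.g. 30% inhibition) retested in singleton concentration-response up to 50 uM. Loss of binding fitted versus DMSO.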

In test [9] the target is human Neurokinin, NK2 Receptor, TACR2 (gene 6865) (UniProt P21452). The test can be described thus: NVS_GPCR_hNK2: NovaScreen (NVS) G Protein-Coupled Receptor Assay for human Neurokinin, NK2 Receptor (AID 2283278).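 Note: actives reduce bound radioligand signal relative to DMSO baseline.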 The gist of the method: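 Filter-based scintillation counting measured radioligand bound to receptor extracted from CHO cells, 4 hours after compound addition. Chemicals screened first at 25 uM in duplicate, with actives retested in concentration series relative to DMSO.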
Chain of human Neurokinin, NK2 Receptor, TACR2 (gene 6865) (P21452 whole entry, looked up): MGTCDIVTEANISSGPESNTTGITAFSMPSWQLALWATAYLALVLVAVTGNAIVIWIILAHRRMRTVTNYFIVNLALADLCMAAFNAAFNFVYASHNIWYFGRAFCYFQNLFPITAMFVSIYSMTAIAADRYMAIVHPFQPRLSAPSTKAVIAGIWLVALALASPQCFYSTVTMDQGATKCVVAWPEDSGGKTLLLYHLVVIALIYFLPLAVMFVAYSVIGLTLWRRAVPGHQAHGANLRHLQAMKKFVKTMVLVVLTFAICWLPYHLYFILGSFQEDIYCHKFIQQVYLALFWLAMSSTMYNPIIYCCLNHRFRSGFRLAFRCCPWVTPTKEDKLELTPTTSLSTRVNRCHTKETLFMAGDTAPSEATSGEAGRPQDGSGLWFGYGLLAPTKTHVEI

For test [10], the target named is Neuropeptide Y receptor type 2 (Homo sapiens) (UniProt P49146). The test can be described thus: NVS_GPCR_hNPY2: NovaScreen (NVS) G Protein-Coupled Receptor Assay for human Neuropeptide Receptor Y2 (NPY2) (AID 2283277). The gist of the method: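 Radioligand binding on membranes extracted from SK-N-MC cells, cell-free, read 1 h after dosing by filter-based scintillation counting. Loss of signal vs DMSO. Primary screen in duplicate at 25 uM; actives followed up in concentration-response up to 50 uM.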

Test [11] deals with human Neurotensin Receptor (NTS), NTSR1 (gene 4923) (UniProt P30989). The test can be described thus: NVS_GPCR_hNTS: NovaScreen (NVS) G Protein-Coupled Receptor Assay for human Neurotensin Receptor (NTS) (AID 2283279). The gist of the method:
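Radioligand displacement on human NTSR1 protein from CHO cells, cell-free, 1 h, filter-based scintillation counting. Primary screen at 25 uM in duplicate; hits rerun in concentration-response up to 50 uM.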

For test [12], the target named is human Adrenergic, Alpha 2c Receptor (Adra2C), ADRA2C (gene 152) (UniProt P18825). The test can be described thus: NVS_GPCR_hAdra2C: NovaScreen (NVS) G Protein-Coupled Receptor Assay for human Adrenergic, Alpha 2c Receptor (Adra2C) (AID 2283259). A digest of the protocol:
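Radioligand binding on Sf9-expressed receptor membranes, 1 h after chemical dosing, filter-based scintillation read-out. Loss of binding fitted positively versus DMSO; primary duplicate screen at 25 uM, actives retested in concentration series.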

Test [13] addresses Beta-2 adrenergic receptor (Homo sapiens) (UniProt P07550). The test can be described thus: NVS_GPCR_hAdrb2: NovaScreen (NVS) G Protein-Coupled Receptor Assay for human Adrenergic, Beta 2 Receptor (Adrb2) (AID 2283261). A digest of the protocol:
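Filter-based radioligand binding using receptor prepared from CHO cells, 1 h incubation, scintillation counting. Primary screen in duplicate at 25 uM, actives retested in concentration series; loss of binding relative to DMSO.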

In test [14] the target is Type-1 angiotensin II receptor (Homo sapiens) (UniProt P30556). The test can be described thus: NVS_GPCR_hAT1: NovaScreen (NVS) G Protein-Coupled Receptor Assay for human Angiotensin II receptor type 1 (AT1) (AID 2283263). The gist of the method:
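Membranes from KAN-TS cells; radioligand competitive displacement, 3 h, filtration and scintillation counting. Single-point duplicate screen at 25 uM, then concentration-response up to 50 uM for hits; loss of signal fitted versus DMSO.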

Test [15] has as its target human Histamine 1 Receptor (H1), HRH1 (gene 3269) (UniProt P35367). The test can be described thus: NVS_GPCR_hH1: NovaScreen (NVS) G Protein-Coupled Receptor Assay for human Histamine 1 Receptor (H1) (AID 2283268). The gist of the method:
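Cell-free radioligand displacement at human H1 receptor, 1 h, filter scintillation counting; primary screen 25 uM in duplicate, hits in concentration series; loss of binding fitted vs DMSO.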

Test [16] deals with D(1A) dopamine receptor (Homo sapiens) (UniProt P21728). The test can be described thus: NVS_GPCR_hDRD1: NovaScreen (NVS) G Protein-Coupled Receptor Assay for human Dopamine Receptor D1 (DRD1) (AID 2283269). A digest of the protocol: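 HEK293-derived receptor preparation; radioligand competitive displacement; 1 h; filtration + scintillation counting. DMSO = negative control/baseline. Primary: 25 uM, duplicate; secondary: concentration–response for actives.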

Test [17] has as its target human Leukotriene B4 Receptor 1 (LTB4-BLT1), LTB4R (gene 1241) (UniProt Q15722). The test can be described thus: NVS_GPCR_hLTB4_BLT1: NovaScreen (NVS) G Protein-Coupled Receptor Assay for human Leukotriene B4 Receptor 1 (LTB4-BLT1) (AID 2283271). A digest of the protocol: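 Radioligand displacement binding on receptor extracted from human neutrophils, cell-free, 1 h after dosing; filter-based scintillation counting. Primary screen in duplicate at 25 uM, actives retested in concentration-response up to 50 uM; loss of signal versus DMSO.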

Test [18] has as its target human Endothelin Receptor Type B (ETB), EDNRB (gene 1910) (UniProt P24530). The test can be described thus: NVS_GPCR_hETB: NovaScreen (NVS) G Protein-Coupled Receptor Assay for human Endothelin Receptor Type B (ETB) (AID 2283267). The gist of the method:
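Human astrocytoma cell membranes; radioligand competitive binding read by filter scintillation counting 4 hours after dosing. Single-concentration duplicate screen at 25 uM, then singleton concentration-response up to 50 uM; loss of signal versus DMSO.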

Test [19] deals with human Endothelin Receptor Type A (ETA), EDNRA (gene 1909) (UniProt P25101). The test can be described thus: NVS_GPCR_hETA: NovaScreen (NVS) G Protein-Coupled Receptor Assay for human Endothelin Receptor Type A (ETA) (AID 2283265). A digest of the protocol:
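Cell-free radioligand displacement using SH-SY5Y-derived protein, 3 h incubation, filter-based scintillation counting. Primary screen in duplicate at 25 uM; actives then run in concentration-response up to 50 uM; loss of binding fitted versus DMSO.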

Test [20] concerns the target human Neuropeptide Receptor Y1 (NPY1), NPY1R (gene 4886) (UniProt P25929). The test can be described thus: NVS_GPCR_hNPY1: NovaScreen (NVS) G Protein-Coupled Receptor Assay for human Neuropeptide Receptor Y1 (NPY1) (AID 2283276). A digest of the protocol:
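Cell-free radioligand binding using receptor extracted from SK-N-MC cells, 1 h incubation, filter-based scintillation counting. Primary screen single concentration 25 uM in duplicate; actives followed in concentration series. Loss of bound signal scored versus DMSO.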

Chain of Type-1 angiotensin II receptor (Homo sapiens) (P30556 whole entry, looked up): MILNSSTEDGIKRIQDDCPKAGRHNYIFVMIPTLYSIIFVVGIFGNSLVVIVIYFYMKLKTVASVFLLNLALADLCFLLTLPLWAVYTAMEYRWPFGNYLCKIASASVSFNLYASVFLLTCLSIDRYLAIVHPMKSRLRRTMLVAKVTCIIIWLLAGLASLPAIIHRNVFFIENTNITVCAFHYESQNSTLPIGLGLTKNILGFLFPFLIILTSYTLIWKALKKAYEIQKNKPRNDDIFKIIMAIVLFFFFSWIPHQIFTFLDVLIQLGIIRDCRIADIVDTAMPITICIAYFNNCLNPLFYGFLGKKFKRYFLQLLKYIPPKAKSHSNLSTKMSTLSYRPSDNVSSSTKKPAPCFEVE
Chain of Muscarinic acetylcholine receptor M5 (Homo sapiens) (P08912 whole entry, looked up): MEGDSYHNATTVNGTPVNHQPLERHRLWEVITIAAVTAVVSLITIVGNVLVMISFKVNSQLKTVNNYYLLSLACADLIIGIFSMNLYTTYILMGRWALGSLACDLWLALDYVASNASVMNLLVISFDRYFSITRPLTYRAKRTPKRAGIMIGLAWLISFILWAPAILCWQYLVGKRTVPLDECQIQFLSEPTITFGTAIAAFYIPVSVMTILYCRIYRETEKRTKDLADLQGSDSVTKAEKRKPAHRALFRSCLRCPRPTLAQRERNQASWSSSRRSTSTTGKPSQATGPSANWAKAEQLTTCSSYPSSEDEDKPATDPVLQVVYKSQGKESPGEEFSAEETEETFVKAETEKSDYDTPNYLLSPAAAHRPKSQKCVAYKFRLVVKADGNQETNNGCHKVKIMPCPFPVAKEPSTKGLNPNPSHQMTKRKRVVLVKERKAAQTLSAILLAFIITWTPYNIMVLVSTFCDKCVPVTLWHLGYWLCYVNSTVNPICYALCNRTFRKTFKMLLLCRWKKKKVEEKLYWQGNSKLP
Chain of Muscarinic acetylcholine receptor M2 (Homo sapiens) (P08172 whole entry, looked up): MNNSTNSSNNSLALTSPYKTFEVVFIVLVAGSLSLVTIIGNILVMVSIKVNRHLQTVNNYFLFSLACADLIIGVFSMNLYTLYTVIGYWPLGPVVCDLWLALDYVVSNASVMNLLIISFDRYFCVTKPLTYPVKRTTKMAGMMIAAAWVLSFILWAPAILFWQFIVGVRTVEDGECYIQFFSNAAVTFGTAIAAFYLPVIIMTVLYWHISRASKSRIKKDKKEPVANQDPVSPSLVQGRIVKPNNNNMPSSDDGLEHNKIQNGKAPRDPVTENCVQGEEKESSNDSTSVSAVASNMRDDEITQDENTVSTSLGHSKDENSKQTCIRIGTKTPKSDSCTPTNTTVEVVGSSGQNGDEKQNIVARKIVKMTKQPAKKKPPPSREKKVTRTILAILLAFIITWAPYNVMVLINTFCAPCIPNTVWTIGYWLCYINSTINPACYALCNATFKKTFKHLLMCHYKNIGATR
Chain of human Dopamine Receptor D2 (DRD2), DRD2 (gene 1813) (P14416 whole entry, looked up): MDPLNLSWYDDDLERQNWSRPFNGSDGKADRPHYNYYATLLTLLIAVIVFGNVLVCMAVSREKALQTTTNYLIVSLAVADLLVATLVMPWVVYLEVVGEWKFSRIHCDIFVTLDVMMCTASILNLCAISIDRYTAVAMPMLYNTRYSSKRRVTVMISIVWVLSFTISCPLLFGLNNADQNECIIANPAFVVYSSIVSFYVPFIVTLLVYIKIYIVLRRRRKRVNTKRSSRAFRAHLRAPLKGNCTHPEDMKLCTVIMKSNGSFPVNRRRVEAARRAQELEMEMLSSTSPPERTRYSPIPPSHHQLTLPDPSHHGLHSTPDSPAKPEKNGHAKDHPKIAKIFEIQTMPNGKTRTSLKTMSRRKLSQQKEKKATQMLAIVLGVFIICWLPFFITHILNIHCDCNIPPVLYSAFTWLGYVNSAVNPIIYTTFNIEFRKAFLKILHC
Chain of human Dopamine Receptor D4.4 (DRD4.4), DRD4 (gene 1815) (P21917 whole entry, looked up): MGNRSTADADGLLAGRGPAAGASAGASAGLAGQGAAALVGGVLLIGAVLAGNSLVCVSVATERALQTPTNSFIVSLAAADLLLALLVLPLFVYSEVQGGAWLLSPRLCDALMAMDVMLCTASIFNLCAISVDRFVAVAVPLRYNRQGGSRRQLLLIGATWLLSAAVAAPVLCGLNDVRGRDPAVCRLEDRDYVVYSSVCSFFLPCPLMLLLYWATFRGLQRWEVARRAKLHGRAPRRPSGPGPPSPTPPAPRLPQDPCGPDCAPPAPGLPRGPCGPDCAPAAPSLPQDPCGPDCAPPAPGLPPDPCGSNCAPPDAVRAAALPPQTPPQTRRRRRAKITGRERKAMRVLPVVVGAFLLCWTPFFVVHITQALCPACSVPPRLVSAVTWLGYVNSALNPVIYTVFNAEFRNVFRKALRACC
Chain of human Neurotensin Receptor (NTS), NTSR1 (gene 4923) (P30989 whole entry, looked up): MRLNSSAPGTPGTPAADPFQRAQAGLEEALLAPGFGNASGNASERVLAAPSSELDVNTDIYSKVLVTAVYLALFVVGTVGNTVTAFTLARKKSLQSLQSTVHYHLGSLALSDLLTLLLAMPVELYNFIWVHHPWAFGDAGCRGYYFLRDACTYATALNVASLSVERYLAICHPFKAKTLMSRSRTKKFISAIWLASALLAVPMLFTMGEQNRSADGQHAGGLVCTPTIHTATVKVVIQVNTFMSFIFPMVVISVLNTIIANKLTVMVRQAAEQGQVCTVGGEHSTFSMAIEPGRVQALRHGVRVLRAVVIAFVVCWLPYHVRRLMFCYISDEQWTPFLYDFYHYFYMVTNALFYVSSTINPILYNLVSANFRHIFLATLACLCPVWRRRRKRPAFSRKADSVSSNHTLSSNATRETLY
Chain of human Leukotriene B4 Receptor 1 (LTB4-BLT1), LTB4R (gene 1241) (Q15722 whole entry, looked up): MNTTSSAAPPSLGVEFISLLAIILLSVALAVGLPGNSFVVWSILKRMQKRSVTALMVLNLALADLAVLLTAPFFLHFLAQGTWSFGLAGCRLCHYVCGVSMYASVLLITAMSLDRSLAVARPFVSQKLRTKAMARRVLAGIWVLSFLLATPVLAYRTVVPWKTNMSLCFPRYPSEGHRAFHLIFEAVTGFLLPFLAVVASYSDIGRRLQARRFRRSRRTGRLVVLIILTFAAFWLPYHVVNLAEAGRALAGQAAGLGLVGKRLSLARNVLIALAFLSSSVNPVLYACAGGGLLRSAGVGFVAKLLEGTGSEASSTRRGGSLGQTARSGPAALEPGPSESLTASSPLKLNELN
Chain of human Histamine 1 Receptor (H1), HRH1 (gene 3269) (P35367 whole entry, looked up): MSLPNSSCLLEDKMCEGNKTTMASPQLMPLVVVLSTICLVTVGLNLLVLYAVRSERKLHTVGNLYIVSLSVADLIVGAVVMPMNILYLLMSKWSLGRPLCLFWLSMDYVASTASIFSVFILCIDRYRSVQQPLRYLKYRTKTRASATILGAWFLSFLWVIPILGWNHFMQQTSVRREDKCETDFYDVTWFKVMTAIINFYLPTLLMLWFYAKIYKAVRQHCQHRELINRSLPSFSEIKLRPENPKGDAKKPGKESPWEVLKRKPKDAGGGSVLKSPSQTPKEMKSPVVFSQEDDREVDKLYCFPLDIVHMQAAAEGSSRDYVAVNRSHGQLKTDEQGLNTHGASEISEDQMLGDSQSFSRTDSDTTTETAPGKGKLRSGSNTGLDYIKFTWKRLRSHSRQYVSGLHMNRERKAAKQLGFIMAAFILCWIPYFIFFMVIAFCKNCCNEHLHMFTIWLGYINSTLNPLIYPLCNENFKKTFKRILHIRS
Chain of human Adrenergic, Alpha 2c Receptor (Adra2C), ADRA2C (gene 152) (P18825 whole entry, looked up): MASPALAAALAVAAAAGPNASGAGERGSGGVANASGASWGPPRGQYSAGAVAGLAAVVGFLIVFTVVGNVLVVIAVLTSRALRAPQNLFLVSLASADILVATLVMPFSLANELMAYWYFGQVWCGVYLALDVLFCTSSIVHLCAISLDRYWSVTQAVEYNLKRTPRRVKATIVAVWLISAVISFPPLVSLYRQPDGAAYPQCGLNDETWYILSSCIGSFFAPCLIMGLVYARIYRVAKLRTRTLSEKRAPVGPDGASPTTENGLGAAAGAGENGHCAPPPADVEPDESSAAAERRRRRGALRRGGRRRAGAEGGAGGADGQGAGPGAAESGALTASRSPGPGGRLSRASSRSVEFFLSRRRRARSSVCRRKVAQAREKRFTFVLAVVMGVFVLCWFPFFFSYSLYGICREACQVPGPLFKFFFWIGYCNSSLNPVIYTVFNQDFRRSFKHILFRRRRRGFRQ

The term AC50 denotes the midpoint of the concentration-response curve, whichever way the signal moves. Turning to `CN(C)C(=O)NC1(c2ccccc2)CCN(CCC[C@]2(c3ccc(Cl)c(Cl)c3)CCCN(C(=O)c3ccccc3)C2)CC1`, the call in [1] was inactive. Also, the AC50 in test [2] is 6.25 µM (active); in [3], 4 µM (active); in test [4], 2.02 µM (active); in test [5], 3.84 µM (active); in test [6] it was 2.41 µM (active); in test [7], 3.46 µM (active). Moreover, the figures for the AC50 in test [8] and in [9] were 2.01 µM (active) and 0.164 µM (active), respectively.
For the molecule `O=C1CCCCC1`, in [10], the molecule was classed as inactive.
`CCCCOC(=O)CCCCC(=O)OCCCC`: the outcome in [11] was inactive.
With `CCCCCCCCCCCCCCOS(=O)(=O)O`, the AC50 in test [12] is 2.99 µM (active); in test [13], 15.4 µM (active); in [2], 13.3 µM (active); in [3], 15.1 µM (active); in test [15], 28.1 µM (active); in test [16] it was 5.18 µM (active). Besides, the concentration at half-maximal activity (AC50) in [4] is 25 µM (active); in test [5], 25 µM (active); in [7], 31.9 µM (active); in test [8], 16.5 µM (active); in test [9], 46.3 µM (active). In addition, the molecule was called inactive in [14].
In the case of `CC(=O)OCC(COC(C)=O)OC(C)=O`, in test [17], the half-maximal activity concentration (AC50) is 40.5 µM (active).
In the case of `CC(N)=O`, the outcome in test [18] was inactive.
Regarding `CSc1ccc(Oc2ccc(S(N)(=O)=O)cc2CN(C)C)cc1C`, the AC50 is 5.83 µM (active) in test [12]; 25 µM (active) in [2]; 15 µM (active) in [3]; 19.6 µM (active) in test [15]; 5.11 µM (active) in [16]; 6.33 µM (active) in test [9]. The result in [1] and in test [17] was inactive.
Take `C/C=C/C=C/C(=O)O`: in test [11], the molecule was classed as inactive.
`O=C1OC(c2ccc(O)cc2)(c2ccc(O)cc2)c2ccccc21`: the concentration at half-maximal activity (AC50) in test [16] was 4.96 µM (active).
Consider `CC(=O)[C@@]1(O)CC[C@H]2[C@@H]3CCC4=CC(=O)CC[C@]4(C)[C@H]3CC[C@@]21C`, for which the AC50 in test [6] was 0.617 µM (active).
For `O=Cc1ccccc1C=O`, the molecule was called inactive in test [14]. Also, the figures for the AC50 in [19], in test [6] and in [20] were 19.2 µM (active), 17 µM (active) and 12.9 µM (active), respectively.
For the molecule `S=c1[nH]c2ccccc2s1`, the molecule was called inactive in test [9].
As to `CN(C)CCCN1c2ccccc2Sc2ccc(Cl)cc21`, the AC50 in [13] was 17.1 µM (active); in [1] it was 25 µM (active); in test [9] it was 25 µM (active); in [11], 14.5 µM (active).
Consider `CCCCc1nc2cccnc2n1Cc1ccc(-c2ccccc2-c2nnn[nH]2)cc1`, for which the outcome in test [12] was inactive. The concentration at half-maximal activity (AC50) in test [14] is 0.0191 µM (active).
Consider `CCc1cc(C2=C(C(=O)O)N(c3ccccc3C(F)(F)F)S(=O)(=O)c3ccccc32)cc2c1OCO2`, for which the AC50 is 16.2 µM (active) in [14]; 0.0451 µM (active) in test [19]; 0.442 µM (active) in test [18]; 17.1 µM (active) in test [17]; 25 µM (active) in test [9].
For `O=C(N[C@@H](c1ccccc1)[C@@H]1CCCCN1)c1cccc(C(F)(F)F)c1Cl`, the molecule was called inactive in test [1], in test [2], in test [3] and in [15]. The concentration at half-maximal activity (AC50) in test [16] is 12.1 µM (active); in test [8], 25 µM (active); in test [9], 17.8 µM (active).
